This passage reports Potency results from PubChem BioAssay (Tox21).

Records with an inconclusive call do not appear. Entries that show only a call come without a potency. Calls of active or inactive are those of the source. Calls come from the whole dose curve; as a rule, active = well fitted inhibition curve with a large enough effect in the signal ratio in the repeat runs (not every such curve was filed as active); inconclusive = weak or mixed curves, or effect the other way; inactive = no such curve, though single readings can be large or run the other way; the % refers to the signal ratio.
Potency is the fitted concentration of half-maximal effect.

Chain of Estrogen receptor beta (Homo sapiens) (Q92731 whole entry, looked up): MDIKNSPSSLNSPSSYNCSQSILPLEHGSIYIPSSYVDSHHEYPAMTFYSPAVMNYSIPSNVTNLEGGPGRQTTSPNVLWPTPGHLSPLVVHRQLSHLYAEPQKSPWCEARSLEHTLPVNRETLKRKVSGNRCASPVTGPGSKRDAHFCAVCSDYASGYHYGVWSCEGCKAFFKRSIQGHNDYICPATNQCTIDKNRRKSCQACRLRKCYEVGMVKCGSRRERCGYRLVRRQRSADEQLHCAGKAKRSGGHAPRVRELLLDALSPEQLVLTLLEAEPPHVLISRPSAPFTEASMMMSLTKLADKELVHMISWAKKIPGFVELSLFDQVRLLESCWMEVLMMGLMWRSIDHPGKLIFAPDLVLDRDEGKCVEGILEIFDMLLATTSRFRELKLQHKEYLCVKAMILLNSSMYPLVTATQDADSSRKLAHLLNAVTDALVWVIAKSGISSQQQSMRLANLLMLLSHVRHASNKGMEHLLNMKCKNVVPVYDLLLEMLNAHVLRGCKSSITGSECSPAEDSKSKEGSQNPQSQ

The target of this assay is Estrogen receptor beta (Homo sapiens) (UniProt Q92731). The experiment in a line: qHTS assay to identify small molecule antagonists of the estrogen receptor beta (ER-beta) signaling pathway (AID 1259378). The conditions noted are these: ER-beta-UAS-bla HEK293T, beta-lactamase FRET ratio, 16 h; series mostly up to 92.4 µM. The source says:
National Center for Advancing Translational Sciences [NCATS]
NIH Chemical Genomics Center [NCGC]
U.S. Environmental Protection Agency [EPA]
National Institutes of Environmental Health Sciences [NIEHS]
National Toxicology Program [NTP]
U.S. Food and Drug Administration [FDA]
Estrogen receptor (ER), a nuclear hormone receptor, plays an important role in development, metabolic homeostasis and reproduction. Two subtypes of ER, ER-alpha and ER-beta, have similar expression patterns with some uniqueness in both types. Endocrine disrupting chemicals (EDCs) and their interactions with steroid hormone receptors like ER causes disruption of normal endocrine function. To identify the compounds that inhibit ER signaling, an ER-beta-UAS-bla GripTite cell line (Life Technologies, Madison, WI, USA) containing a beta-lactamase reporter gene under the control of an UAS response element was used to screen Tox21 10K compound library.
Tox21 Assay Protocol Summary:
ER-beta-UAS-bla HEK293T cells were dispensed at 2,000 cells/4 uL of assay medium containing 2% charcoal stripped FBS per well into black wall/clear-bottom 1536-well plates using a Multidrop Combi (ThermoFisher Scientific, Waltham, MA) dispenser. After the assay plates were incubated at a 37C and 5% CO2 for 6 hr, 23 nL of compounds dissolved in DMSO, positive controls or DMSO only was transferred to the assay plate by a Pintool station (Kalypsys, San Diego, CA), followed by addition of 1 uL (1nM as final concentration) of 17-beta-estradiol (E2) in assay medium using a BioRAPTR FRD (Flying Reagent Dispenser, Aurora Discovery, San Diego, CA). The plates were incubated at 37C and 5% CO2 for 16 hr. Then 1 uL of LiveBLAzerTM B/G FRET substrate was added using a Flying Reagent Dispenser, the plates were incubated at room temperature for 2 hours, and fluorescence intensity was measured by an Envision plate reader (PerkinElmer, Shelton, CT).
A general note: In qHTS, concentration-response curves come from the screen itself.
With `CC(C)CC(C)N` (stereo not given), the Potency result is “inactive”. For the molecule `CN(C)CCc1c[nH]c2cccc(O)c12`, the Potency entry was “inactive”.

With `Fc1cccc(Cl)c1CCl`, the Potency entry was “inactive”. As for `O=[N+]([O-])c1ccc(Oc2ccc(C(F)(F)F)cc2[N+](=O)[O-])cc1`, the entry is “inactive”; as for `CN(CCCC(O)c1cccnc1)N=O` (stereo not given), “inactive”. As for `Nc1ccc(Cl)cc1C(=O)c1ccccc1`, the figure is 30.6 µM (active); as for `O=C(Nc1ccc2[nH]ccc2c1)c1cc2cc(F)ccc2n1Cc1cccc(F)c1`, 17.2 µM (active). As for `N#CNC#N`, the entry is “inactive”; as for `CS(=O)(=O)c1ccc(C(=O)C2C(=O)CCCC2=O)c([N+](=O)[O-])c1`, “inactive”; as for `CCC(C)c1cc(C(C)(C)C)cc(-n2nc3ccccc3n2)c1O` (stereo not given), “inactive”. For `CC(O)C#N` (stereo not given), the Potency entry is “inactive”. As for `BrCC(Br)c1ccccc1` (stereo not given), the entry is “inactive”; as for `CC1(C)C(/C=C(\Cl)C(F)(F)F)C1C(=O)OC(C#N)c1cccc(Oc2ccccc2)c1` (stereo not given), “inactive”; as for `CC(Cc1ccc(C(C)(C)C)cc1)CN1C[C@@H](C)O[C@@H](C)C1` (stereo not given in full), “inactive”.

With `COCC(=O)N(c1c(C)cccc1C)[C@H](C)C(=O)OC`, the Potency entry was “inactive”.

`O=C(NC(=O)c1c(F)cccc1F)Nc1cc(Cl)c(OC(F)(F)C(F)F)c(Cl)c1`: the Potency entry was “inactive”. As for `Oc1cc(Cl)c(Cl)c(Cl)c1`, the figure is 14.6 µM (active); as for `COc1ccc(OC)c(CC(C)N)c1` (stereo not given), “inactive”; as for `N#CCCSCCC#N`, “inactive”. In the case of `Cc1cc(Cl)ccc1O[C@H](C)C(=O)O` it was “inactive”; in that of `O=CC(Br)(Br)Br`, “inactive”.

As to `O=c1[nH]c2ccccc2n1C1CCN(CCCC(c2ccc(F)cc2)c2ccc(F)cc2)CC1`, the Potency is 17.2 µM (active). In the case of `CCc1ccccc1C` it was “inactive”; in that of `Nc1ccccc1C(=O)OC/C=C/c1ccccc1`, 48.7 µM (active); in that of `C1CCC2CCCCC2C1` (stereo not given), “inactive”. With `CC(C)[C@H](C(=O)O[C@H](C#N)c1cccc(Oc2ccccc2)c1)c1ccc(Cl)cc1`, the Potency entry was “inactive”. In the case of `CCCOCC(=Nc1ccc(Cl)cc1C(F)(F)F)n1ccnc1` it was 17.2 µM (active). As for `CC1(c2ccc(Oc3ccccc3)cc2)OC(=O)N(Nc2ccccc2)C1=O` (stereo not given), the Potency is 10.9 µM (active). In the case of `N#Cc1ccccc1Cl` it was “inactive”; in that of `CC1CCC(C(C)C)C(OC(=O)c2ccccc2N)C1` (stereo not given), 8.51 µM (active); in that of `ClC(Cl)=C(Cl)Cl`, “inactive”. In the case of `CCCCCCCCCCCCCN1CC(C)OC(C)C1` (stereo not given) it was “inactive”; in that of `CC1(C)[C@H](C(=O)O[C@H](C#N)c2cccc(Oc3ccccc3)c2)[C@@H]1/C=C(\Cl)C(F)(F)F`, “inactive”.

In the case of `N#CCCO`, the Potency result was “inactive”. In the case of `c1ccc2c(c1)[nH]c1cnccc12` it was “inactive”; in that of `CC(C)CCCCCOC(=O)c1ccccc1C(=O)OCCCCCC(C)C`, “inactive”. Regarding `FC(F)(F)c1cccc(C2=CCN(CCc3ccc4ccccc4c3)CC2)c1`, the Potency entry is “inactive”.

With `Clc1ccc(C(Cl)(Cl)Cl)c(Cl)c1`, the Potency entry was “inactive”.

For the molecule `C[As+](C)(C)CC(=O)[O-]`, the Potency result was “inactive”.

With `C=COCCCl`, the Potency entry was “inactive”.
